# Source: PubChem BioAssay
# A selection: hits, their analogues and other compounds. The true share with any hit is near 1.6%.
# KCNQ2 block – KCNQ2 (rat) channel inhibition; O88943; AID 2156; 310,000 tested, 1.1% active; CHO-K1 KCNQ2, FluxOR thallium flux, 20 min; active compounds read low; B-score at 10 µM;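 active means fluorescence ratio B-score at most minus 3 library SDs, with starting brightness B-score within 2 library SDs, cut at about -5.5 in these data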
# Target sequence (O88943 whole entry, looked up): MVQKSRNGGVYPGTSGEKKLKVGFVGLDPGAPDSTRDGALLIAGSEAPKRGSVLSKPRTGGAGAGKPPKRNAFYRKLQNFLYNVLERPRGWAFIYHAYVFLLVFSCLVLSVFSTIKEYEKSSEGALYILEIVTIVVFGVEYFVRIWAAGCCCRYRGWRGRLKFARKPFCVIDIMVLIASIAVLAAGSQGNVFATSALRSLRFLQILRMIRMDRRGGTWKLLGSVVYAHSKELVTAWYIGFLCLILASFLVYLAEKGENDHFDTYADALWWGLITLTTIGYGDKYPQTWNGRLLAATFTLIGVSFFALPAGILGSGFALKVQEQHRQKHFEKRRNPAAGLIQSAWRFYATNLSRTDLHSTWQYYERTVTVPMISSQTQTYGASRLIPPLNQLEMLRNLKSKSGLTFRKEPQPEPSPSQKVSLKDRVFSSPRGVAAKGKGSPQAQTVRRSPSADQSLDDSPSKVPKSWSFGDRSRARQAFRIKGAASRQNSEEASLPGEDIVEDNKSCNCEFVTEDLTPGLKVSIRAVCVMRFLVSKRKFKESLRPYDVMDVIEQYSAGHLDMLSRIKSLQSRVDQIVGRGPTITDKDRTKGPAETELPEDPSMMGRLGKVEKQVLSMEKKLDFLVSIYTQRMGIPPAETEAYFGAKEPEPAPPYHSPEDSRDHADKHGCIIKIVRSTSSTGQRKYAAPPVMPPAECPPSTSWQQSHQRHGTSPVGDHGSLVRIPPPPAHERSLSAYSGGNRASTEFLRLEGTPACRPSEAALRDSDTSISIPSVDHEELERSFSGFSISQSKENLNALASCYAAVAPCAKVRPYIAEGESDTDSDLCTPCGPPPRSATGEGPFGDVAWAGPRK
# KCNQ2 pot – potentiators of rat KCNQ2 potassium channel; B-score at 10 µM; 310,000 tested, 0.54% active; CHO-K1 KCNQ2, FluxOR thallium flux fluorescence; active compounds read high;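 active means fluorescence ratio B-score at least 3 SD of library B-scores, with initial fluorescence B-score within 3 of them, cut at about 5.3 in these data; same plate scores as AID 2156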;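 further: B-score of peak minus minimum over baseline fluorescence ratio after K+ and Tl+ stimulus; positive B-score means potentiation of KCNQ2 with more thallium influx and brighter signal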
# * marks the source's active call; other numbers are inactive results; i = inactive; / = not tested or not shown.
SMILES,KCNQ2 block,KCNQ2 pot
Cn1nc(C(F)(F)F)c(/C=N/OC(=O)c2ccccc2)c1SCc1ccc(Cl)cc1,i,/
CCn1c(CSCc2ccc(C)cc2)nnc1SCC(=O)N1CCN(c2ccccc2)CC1,-7.82*,-7.82
Cc1c(C(=O)N(C)Cc2ccccc2)oc2c(Cl)cccc12,i,/
CC(C)(C)c1ccc(C(=O)NCCC(=O)NCc2cccs2)cc1,i,0.2
CCC(C)NC(=O)c1cc(Sc2nnc(C)s2)nc2ccccc12 (centres undefined),i,/
C#CCNC(=O)C1=C[C@@H](c2coc3ccccc3c2=O)C[C@@H](OCc2ccc(CO)cc2)O1,i,0.67
CCN1C(=O)CC(c2ccc(OC(C)C)cc2)C1=O (centres undefined),i,0.15
COc1ccc(C(CNC(=O)c2oc3cc(C)c(Cl)cc3c2C)N2CCCCC2)cc1 (centres undefined),-5.79*,-5.79
COc1cc(NC(=O)CSCC(=O)Nc2cc(OC)cc(OC)c2)cc(OC)c1,i,0.14
CCOc1ccc(S(=O)(=O)NC(C)C(=O)NCc2ccc3c(c2)OCO3)cc1 (centres undefined),i,/
Clc1ccc(/C=N/Nc2nnc(-c3ncc[nH]3)c3ccccc23)cc1,-5.71*,-5.71
Cc1c(Cl)ccc2c(C(=O)Nc3cc(C(C)(C)C)on3)cc(-c3ccccn3)nc12,-5.93*,-5.93
COc1ccc(NC(=O)CN(C)C(=O)c2cc(-c3ccccc3)nc3ccccc23)cc1,i,/
Cc1cc(C)n(-c2nc3sc4c(c3c(=O)[nH]2)CCCC4)n1,i,18*
COC(=O)[C@H](C)NC(=O)COc1ccccc1,i,0.29
O=C(C(=O)N1CCOCC1)c1cn(CCOc2ccccc2)c2ccccc12,i,/
COc1ccc(OC)c(C(c2nnnn2Cc2ccco2)N2CCN(C)CC2)c1 (centres undefined),i,/
Cc1cc(C)nc(SCC(=O)c2ccc(F)cc2F)n1,i,0.22
CC(C)(C)c1cc(C(=O)Nc2ccc(F)cc2)n(Cc2ccc(F)cc2)n1,-5.94*,-5.94
Cc1cc(C(=O)NC2CCCN(Cc3ccc(Cl)cc3)C2)c(C)o1 (centres undefined),i,/
C[C@@]12C(=O)N(c3ccc(C(F)(F)F)cc3)C(=O)N1[C@@H]1c3ccccc3OC[C@@H]1[C@H]2c1ccccc1,i,/
Cc1cccc(COC(=O)C(Cc2ccccc2)NC(N)=O)c1 (centres undefined),i,/
CC(C)(C)c1cc(NS(=O)(=O)c2cccs2)no1,i,0.91
COc1ccccc1CNC(=O)c1ccccc1C(=O)NC(CC(C)C)C(=O)NCc1ccccc1OC (centres undefined),i,/
O=C(O)c1ccccc1C(=O)Nc1ccccc1,i,0.79
SMILES,KCNQ2 block,KCNQ2 pot
Cc1ccc(C)c(NC(=O)c2ccccc2O)c1,i,0.05
Cc1ccccc1OCCC(=O)OCC(=O)NC1CCCCC1,i,1.08
Cc1oc2ccc(NS(=O)(=O)c3ccc(C(C)(C)C)cc3)cc2c1C(=O)Nc1ccccc1,-6*,-6
O=C(OCn1ncc(Br)c(Br)c1=O)c1ccccc1Cl,i,/
COc1ccc(NC(=O)C(c2ccccc2)N2CCN(c3ccccn3)CC2)cc1Cl (centres undefined),-6.35*,-6.35
CCOC(=O)Cn1c(=NC(=O)CSC(C)=O)sc2ccccc21,-6.77*,-6.77
COc1ccc(CCNC(=O)c2ccc(CNS(=O)(=O)c3cc(C)ccc3C)cc2)cc1OC,i,0.31
CCNC(=S)N/N=C1\C(=O)c2cccc3cccc1c23,i,1.68
O=C(COc1ncnc2ccccc12)Nc1ccccc1[N+](=O)[O-],i,/
CCCCCCN1CC(=O)N2Cc3[nH]c4ccccc4c3C[C@H]2C1=O,-6.93*,-6.93
Cc1cccc(N2CCN(C(=O)C(C)n3nc(C)n4c(cc5occc54)c3=O)CC2)c1C (centres undefined),-6.11*,-6.11
Cc1nc(C(=O)Nc2cc(Cl)ccc2Cl)nn1-c1cc(OC(C)C)c(Cl)cc1Cl,-6.44*,-6.44
Cn1c2ccccc2c(=O)c2c(=O)n(C3CCCCC3)c(-c3ccco3)nc21,i,6.65*
COc1ccc(OC)c(C(C(=O)NC2CCCCC2)N(C(=O)c2snc(C(N)=O)c2N)c2ccccc2OC)c1 (centres undefined),i,/
O=C(Nc1nc2n(n1)C(c1ccccc1)CC(c1ccc(Cl)cc1)N2)c1ccco1 (centres undefined),-7.25*,-7.25
CC(C)SCCCOc1ccc(C(C)(C)C)cc1,-5.81*,-5.81
Fc1cccc(Cl)c1CSc1nnc(CNc2ccccc2)o1,i,/
CCc1ccc(S(=O)(=O)Nc2c(C)nc3nc[nH]n3c2=O)cc1,i,0.37
CCc1ccc(S(=O)(=O)Nc2ccc(Br)cn2)cc1,i,0.57
Cc1ccc(S(=O)(=O)/N=C/c2cc(Br)ccc2O)cc1,i,4.31
Cc1cccc(C(C)C)c1NC(=O)c1cc2ccccc2o1,i,/
Cc1ccc2oc(C(=O)N3CCN(c4cccc(C)n4)CC3)c(C)c2c1,-8.08*,-8.08
CCCCCc1cc(=O)[nH]c(=S)[nH]1,i,0.07
Cc1ccc(C)c(N(CC(=O)Nc2ccccc2C(=O)NCc2ccco2)S(=O)(=O)c2ccccc2)c1,i,/
Cc1oc2ccc(O)c(CN(C)C)c2c1C(=O)c1ccccc1,i,/
SMILES,KCNQ2 block,KCNQ2 pot
Cc1ccc(S(=O)(=O)N2CCN(Cc3ccccc3C(F)(F)F)CC2)cc1,-5.98*,-5.98
O=c1[nH]c(C2CCCN(S(=O)(=O)c3ccccc3)C2)nc2c1nnn2Cc1ccc(OC(F)(F)F)cc1 (centres undefined),i,0.06
COc1cccc(NC(=O)CSc2nc3c(sc4ccccc43)c(=O)n2CCN(C)C)c1,i,0.49
O/N=C/c1cc(Br)cc(Br)c1OCc1ccccc1,-5.58*,-5.58
Cc1cc(C)n(CC(=O)N/N=C/c2cc([N+](=O)[O-])ccc2O)n1,i,1.29
CC(=O)c1cn(N2CCCCC2)c(=O)[nH]c1=O,i,/
CCC(=O)c1ccc(OCC(=O)OCC(=O)NC2CCCCCCC2)cc1,i,/
Cc1ccc(N=C(N)N=C(N)N)cc1,i,/
O=c1[nH]c2ccccc2n1CCC1CCCCC1,i,0.33
Cc1ccc(N=Cc2cc(Cl)cc(Cl)c2O)nc1,i,12.4*
O/N=C1/C2C3C(Br)C4C5CC(C1C53)C24 (centres undefined),i,1.29
O=C(NCCCCc1ccccc1)c1ccc(F)cc1,i,1.65
C#CCNC(=O)C1=C[C@H](C2CCCCC2)[C@@H](CCCO)[C@H](OCC)O1,i,/
COc1ccc(C2(c3ccc(O)cc3O)CC(c3ccccc3Cl)NC(=S)N2)cc1 (centres undefined),i,6.09*
CCc1ccc(C)c(OC(=O)c2cncc(Br)c2)c1,i,0.75
CCn1c(=O)c([N+](=O)[O-])c(Cl)c2ccccc21,-6.65*,-6.65
